From PubChem BioAssay (NCI)
Compounds without any hit were thinned out: in the full panel of roughly 83,000, 20% have a hit.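 The endpoint reported here, percent growth, reads 100 for growth as untreated, 0 for no net growth and -100 for all cells dead.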 A number with no mark means an inactive call. Calls of active or inactive are those of the source. How the source made its calls: active means growth percent below 10; inactive means the rest.

Test system: HCT-116 colon
Assay: NCI-60 one-dose screen, 48 h (100 = growth as untreated, 0 = no growth, -100 = all killed)
Conditions: 10 µM unless noted

SMILES	growth
Cc1ccc(NC(=O)c2ccc(CN3CCN(C)CC3)c(C(F)(F)F)c2)cc1Oc1ccc(-c2[nH]nc3ncnc(N)c23)cc1	8.72% (active)
COc1ccc([C@H]2c3[nH]c4ccccc4c3C[C@@H]3C(=O)N(C4CCN(Cc5ccccc5)CC4)CC(=O)N23)c(OC)c1	56.8%
IP(CCCSc1n(Cc2ccc3ccccc3c2)c(-c2ccccc2)c(-c2ccccc2)[n+]1Cc1ccc2ccccc2c1)(c1ccccc1)(c1ccccc1)c1ccccc1	14.1%
O=C1NC(=O)c2c1c1c3ccccc3ccc1c1[nH]c3ccccc3c21	14.4%
COc1cc(/C=N/n2cnc3oc(-c4ccccc4)cc3c2=N)cc(CN2CCN(C)CC2)c1O	80.6%
COC1=C(c2ccccc2)C(=O)C(OC)=C(c2ccccc2)C1=O	96.3%
Cc1ccc(-c2csc(N/N=C/c3nc4ccccc4n3C3CC3)n2)cc1	89.3%
CC(C)=CCc1c(O)c(CC=C(C)C)c2c(c1O)C(=O)C1=C[C@@H]3C[C@H]4C(C)(C)O[C@@](C/C=C(\C)C(=O)O)(C3=O)[C@@]14O2	-35.8% (active)
CN1CCN(c2nc(-c3csc(-c4ccncc4)n3)cc3ccccc23)CC1	25.4%
CC(C)SC1=NC(=C(C(=N1)NC2=ClC=CC=C2)C#N)C3=CC=CC=C3	27.9%
CC(=O)NC(C)(C)C(=O)N[C@@H](C)C(=O)NC(C)(C)C(=O)N[C@@H](C)C(=O)NC(C)(C)C(=O)N[C@@H](C)C(=O)N[C@@H](CCC(N)=O)C(=O)NC(C)(C)C(=O)N[C@H](C(=O)NC(C)(C)C(=O)NCC(=O)N[C@@H](CC(C)C)C(=O)NC(C)(C)C(=O)N1CCC[C@H]1C(=O)N[C@H](C(=O)NC(C)(C)C(=O)NC(C)(C)C(=O)N[C@@H](CCC(N)=O)C(=O)N[C@@H](CCC(N)=O)C(=O)N[C@H](CO)CC1CCCCC1)C(C)C)C(C)C	49.3% [5 µM]
Clc1ccc(-c2csc(N/N=C/c3nc4ccccc4n3C3CC3)n2)cc1	96.3%
O=C(NCCCNc1cc(-c2cn(-c3ccccc3)nc2-c2cccc(O)c2)ccn1)Nc1cc(C(F)(F)F)cc(C(F)(F)F)c1	51.2%
COc1ccc(-c2ccc3c4c(cccc24)C(=O)N(N2C(=O)c4cccc5cccc(c45)C2=O)C3=O)cc1	96.8%
Cc1cc(C(=O)Nc2ccc(SC#N)cc2)c(C)o1	96.1%
Oc1ccc(CSc2nnc(-c3cnccn3)o2)c2cccnc12	14.5%
O=C(O)c1ccc(-n2cc(CNc3ccc(Cl)cc3)c(-c3ccc(F)cc3)n2)cc1	82.7%
Cc1cn(-c2cc(NC(=O)c3cncc(C#Cc4cnc5ccc(OCCCS(C)(=O)=O)nn45)c3)cc(C(F)(F)F)c2)cn1	3.57% (active)
N/C(=N\OC(=O)CSc1nc2ccccc2s1)c1ccc2ccccc2c1	103%

SMILES	growth
Nc1nc(-c2cccc([N+](=O)[O-])c2)c(N=Nc2cccc(Cl)c2)s1	33.2%
CC[C@@](C)(NC(=O)C(C)(C)NC(=O)[C@@H](NC(=O)[C@@H]1CCCN1C(=O)C(C)(C)NC(=O)[C@H](CC(C)C)NC(=O)CNC(=O)C(C)(C)NC(=O)[C@@H](NC(=O)C(C)(C)NC(=O)[C@H](CCC(N)=O)NC(=O)[C@H](C)NC(=O)C(C)(C)NC(=O)[C@H](C)NC(=O)C(C)(C)NC(=O)[C@@H]1CCCN1C(=O)C(C)(C)NC(C)=O)C(C)C)C(C)C)C(=O)N[C@@H](CCC(N)=O)C(=O)N[C@@H](CCC(N)=O)C(=O)N[C@H](CO)Cc1ccccc1	27.8% [4.25 µM]
COc1ccc(-c2nn(-c3ccccc3)cc2/C=C/C(=O)c2ccc(NC(=O)CCCCCCC(=O)NO)cc2)cc1	95.5%
Nc1ccc(-c2nnc(SCc3ccc(O)c4ncccc34)o2)cc1	0.176% (active)
O=C1Nc2ccc(Cl)cc2/C1=C/c1ccc(OCc2ccc(Br)cc2F)cc1	96.7%
C=C1C(=O)O[C@@H]2/C=C(/C)C3=CC(=O)[C@@](C)(C[C@H](OC(=O)/C(C)=C\C)[C@@H]12)O3	-53.3% (active)
O=C(CCCCCCN1CC(=O)N2[C@@H](c3cccc(Cl)c3)c3[nH]c4ccccc4c3C[C@H]2C1=O)NO	14.8%
CS(=O)(=O)c1ccc(-c2nn(-c3ccccc3)cc2/C=N/NC(=O)c2ccncc2)cc1	107%
CC(C)=CCc1c2c(c(O)c3c1O[C@]14C(=C[C@@H]5C[C@H]1C(C)(C)O[C@@]4(C/C=C(/C)C(=O)O)C5=O)C3=O)CC(O)C(C)(C)O2 (some centres not stated)	-69.8% (active)
C=C(C)C(=O)O[C@H]1C[C@@]2(C)OC(=CC2=O)/C(CO)=C\[C@H]2OC(=O)C(=C)[C@H]12	-53.7% (active)
COc1ccc(-c2nnc(SCc3ccc(O)c4ncccc34)o2)cc1	23.1%
Nc1ccc(-c2nnc(SCc3ccc(O)c4ncccc34)n2-c2ccccc2)cc1	8.87% (active)
CC(C)N=C(N/C(N)=N/c1nc2ccccc2s1)NC(C)C	17.7%
CN1CCN(Cc2ccc(NC(=O)c3cncc(C#Cc4cnc5ccc(NC6CCOCC6)nn45)c3)cc2C(F)(F)F)CC1	-79% (active)
COc1cc(/C=C/C(=O)c2ccc(NC(=O)CSc3nnc(-c4ccc5nc(-c6ccccc6)[nH]c5c4)o3)cc2)cc(OC)c1OC	40.8%
CC(=O)c1ccc(NC(=O)COc2ccc(C3SCC(=O)N3c3ccc(Br)cc3)cc2)cc1 (configuration not stated)	91%
COc1ccc(Cn2cc3c(c2-c2ccccc2)CCCc2cnoc2-3)cc1	28.8%
O=C(CSc1ccc(-c2nc3ccccc3[nH]2)cn1)N1CCN(c2ccccc2F)CC1	68.1%
